According to PubChem BioAssay AID485336 (The Scripps Research Institute Molecular Screening Center, 2010):
Measured potencies and affinities stand elsewhere. Active and inactive are the calls of the source.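 Rule for the calls: active = average inhibition at 10 µM of 40% or more; inactive = average inhibition at 10 µM below 40%.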

What follows are compounds tested against Krueppel-like factor 5 (Homo sapiens) (UniProt Q13887) (assay: KLF5 protein lowering by immunoblot – western blot, chemiluminescence, DLD-1 cells, titration, orthogonal assay for KLF5 inhibitor project, late-stage follow-up (AID 485336)). Settings: DLD-1 KLF5 protein level, 24 h; series mostly up to 20 µM; inhibition: at the top concentration.
Sequence of Krueppel-like factor 5 (Homo sapiens) (Q13887 whole entry, looked up): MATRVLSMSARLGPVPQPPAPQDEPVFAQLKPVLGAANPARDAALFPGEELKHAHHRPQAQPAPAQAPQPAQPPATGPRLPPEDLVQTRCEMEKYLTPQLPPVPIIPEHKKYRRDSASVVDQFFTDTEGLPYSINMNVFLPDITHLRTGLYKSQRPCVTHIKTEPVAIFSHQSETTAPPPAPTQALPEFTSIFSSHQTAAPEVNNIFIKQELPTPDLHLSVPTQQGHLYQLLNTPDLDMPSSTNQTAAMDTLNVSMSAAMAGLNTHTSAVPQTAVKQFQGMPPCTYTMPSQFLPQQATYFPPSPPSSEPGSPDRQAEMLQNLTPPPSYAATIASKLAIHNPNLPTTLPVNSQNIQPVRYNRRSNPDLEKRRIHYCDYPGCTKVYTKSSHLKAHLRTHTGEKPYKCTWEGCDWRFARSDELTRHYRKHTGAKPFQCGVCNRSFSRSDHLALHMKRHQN

inhibition, inactive:
CCOC(=O)c1sc(NC(=O)c2cc3c(s2)CCC(C)C3)nc1C (stereo not given) -2.2%
COC(=O)c1ccc2nc(Nc3nc4ccc(F)cc4s3)sc2c1 13.5%
Cc1ccc2nc(NC(=O)CCCc3nc4ccccc4s3)sc2c1 13.5%
CCOC(=O)c1sc(NC(=O)c2ccc3ncsc3c2)nc1C -11.7%
CCCc1ccc(-c2ccc(/C=C/C(=O)O)cc2)nc1 4.12%
